Measurements as given in PubChem BioAssay (NCATS).
Records with an inconclusive call do not appear. Values without a mark were called inactive. Calls of active or inactive are those of the source. Calls come from the whole dose curve; as a rule, active = well fitted inhibition curve with a large enough effect; inconclusive = small, poorly fitted or top-dose-only effect; inactive = flat fitted curve, though single readings scatter.

system: CP256; experiment: qHTS profiling for inhibitors of Plasmodium falciparum proliferation (AID 504749); note: nearly all actives have a fitted effect of over 60% in size;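 for activity, negative = inhibition: 0% = DMSO vehicle and full inhibition = artemisinin control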; settings: P. falciparum in erythrocytes, SYBR Green DNA, 72 h; series mostly up to 28.7 µM; activity, negative = inhibition: at the top concentration
Outline: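 Each compound contacts P. falciparum-infected red blood cells for 72 h at 37 C; lysis buffer (Tris, EDTA, saponin, Triton X, SYBR Green I) is added and fluorescence measured next morning; values normalized to controls.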
Potency is the fitted concentration of half-maximal effect.

| SMILES | activity, negative = inhibition | Potency |
| --- | --- | --- |
| CCCCCCCCCCCCCCCC(=O)OC[C@H](O)[C@H]1OC[C@@H](O)[C@@H]1O | 8.29% | – |
| CCCCC(=O)OCC(=O)[C@]1(O)Cc2c(O)c3c(c(O)c2[C@H](OC2CC(NC(=O)C(F)(F)F)C(O)C(C)O2)C1)C(=O)c1c(OC)cccc1C3=O (stereo not given in full) | – | 2000 nM (active) |
| C[C@H]1OC(OC2C(O)[C@@H](O)C(OC3C(O)[C@@H](O)C(O)O[C@@H]3CO)O[C@@H]2CO)[C@H](O)C(O)C1N[C@H]1C=C(CO)[C@@H](O)[C@H](O)C1O (stereo not given in full) | 10.1% | – |
| CCN(CC)CC(=O)Nc1c(C)cc(C)cc1C | -1.08% | – |
| CC(=O)N[C@H]1[C@H](O[C@@H]2c3ccc(c(Cl)c3)Oc3cc4cc(c3O[C@@H]3O[C@H](CO)[C@@H](O)[C@H](O)C3C)Oc3ccc(cc3Cl)C[C@H]3NC(=O)[C@@H](N)c5ccc(O)c(c5)Oc5cc(O)cc(c5)[C@H](NC3=O)C(=O)N[C@H]4C(=O)N[C@H]3C(=O)N[C@@H]2C(=O)N[C@@H](C(=O)O)c2cc(O)cc(O[C@H]4O[C@H](CO)[C@@H](O)C(O)[C@@H]4O)c2-c2cc3ccc2O)O[C@H](CO)[C@@H](O)[C@@H]1O (stereo not given in full) | 0.323% [at 12.8 µM] | – |
| NC(=O)c1ncn(C2OC(CO)C(O)C2O)c1N (stereo not given) | 1.92% | – |
| C[C@H]1[C@@H](OC(=O)CCC(=O)O)OC2OC3(C)CC[C@H]4[C@H](C)CC[C@@H]1[C@@]24OO3 (stereo not given in full) | – | 7.1 nM (active) |
| CC1(Cn2ccnn2)[C@H](C(=O)O)N2C(=O)C[C@H]2S1(=O)=O (stereo not given in full) | 5.05% | – |
| CN(C)CC/C=C1\c2ccccc2COc2ccc(CC(=O)O)cc21 | 6.25% | – |
| CCCC(=O)O[C@]1(C(=O)COC(C)=O)CC[C@H]2C3C[C@H](F)C4=CC(=O)C=CC4(C)[C@@]3(F)[C@@H](O)CC21C (stereo not given in full) | 7.73% | – |
